# Experiments:
# Test in all cases: DAPPL (digital affinity profiling via proximity ligation, sequencing); 10 mM Tris-HCl pH 7.5, 50 mM NaCl, 1 mM DTT, 4% glycerol, room temperature, 30 min; GST-TFs on glutathione beads, 16-mer random dsDNA library, 0.1% formaldehyde crosslink after washing; high values mean tight binding
# FEV = molecular target: T1, FEV (Homo sapiens, UniProt Q99581 1-238); details: protein: recombinant; tags: N-terminal GST; dsDNA, one strand shown
# T1 sequence: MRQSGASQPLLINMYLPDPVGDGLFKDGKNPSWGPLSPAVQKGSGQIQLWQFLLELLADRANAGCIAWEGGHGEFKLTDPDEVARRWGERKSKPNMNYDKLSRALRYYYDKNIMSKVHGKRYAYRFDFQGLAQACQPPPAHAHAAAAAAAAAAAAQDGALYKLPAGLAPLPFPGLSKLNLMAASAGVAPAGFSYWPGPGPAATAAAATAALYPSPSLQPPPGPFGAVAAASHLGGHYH
# Summary of the method: (§1)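 Yeast served to express human transcription factors as GST fusions, which were then captured on glutathione beads and labelled with DNA barcodes. Pooled with a tag-only sample, they were incubated with 200 nmole of a 16-mer random double-stranded DNA library for 30 min at room temperature in Tris/NaCl/DTT/glycerol buffer, washed, crosslinked with 0.1% formaldehyde, ligated by proximity, amplified by PCR and sequenced. Dividing each hexamer's read frequency for a factor by its frequency for the tag-only sample gives the binding signal.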
# ETV5 = ETV5 (Homo sapiens, UniProt P41161 1-510); details: protein: recombinant; tags: N-terminal GST; dsDNA, one strand shown
# Sequence of ETV5 (P41161 whole entry): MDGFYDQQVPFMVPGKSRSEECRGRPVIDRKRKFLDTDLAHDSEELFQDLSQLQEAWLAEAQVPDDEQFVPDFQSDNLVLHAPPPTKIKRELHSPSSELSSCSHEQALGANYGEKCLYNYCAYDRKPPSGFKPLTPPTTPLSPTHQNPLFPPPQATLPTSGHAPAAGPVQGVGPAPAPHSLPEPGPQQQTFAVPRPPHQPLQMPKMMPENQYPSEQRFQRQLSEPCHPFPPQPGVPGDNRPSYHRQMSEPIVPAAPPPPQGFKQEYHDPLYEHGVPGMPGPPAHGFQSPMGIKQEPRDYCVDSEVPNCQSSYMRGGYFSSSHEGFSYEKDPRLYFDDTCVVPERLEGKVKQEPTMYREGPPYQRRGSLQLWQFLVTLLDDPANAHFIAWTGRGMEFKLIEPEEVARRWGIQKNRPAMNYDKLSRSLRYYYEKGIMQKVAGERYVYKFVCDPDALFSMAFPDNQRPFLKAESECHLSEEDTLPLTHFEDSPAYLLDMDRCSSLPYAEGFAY
# Summary of the method: as §1
# HSF1 = HSF1 (Homo sapiens, UniProt Q00613 1-529); details: protein: recombinant; tags: N-terminal GST; chain copies: 3; dsDNA, one strand shown
# Sequence of HSF1 (Q00613 whole entry): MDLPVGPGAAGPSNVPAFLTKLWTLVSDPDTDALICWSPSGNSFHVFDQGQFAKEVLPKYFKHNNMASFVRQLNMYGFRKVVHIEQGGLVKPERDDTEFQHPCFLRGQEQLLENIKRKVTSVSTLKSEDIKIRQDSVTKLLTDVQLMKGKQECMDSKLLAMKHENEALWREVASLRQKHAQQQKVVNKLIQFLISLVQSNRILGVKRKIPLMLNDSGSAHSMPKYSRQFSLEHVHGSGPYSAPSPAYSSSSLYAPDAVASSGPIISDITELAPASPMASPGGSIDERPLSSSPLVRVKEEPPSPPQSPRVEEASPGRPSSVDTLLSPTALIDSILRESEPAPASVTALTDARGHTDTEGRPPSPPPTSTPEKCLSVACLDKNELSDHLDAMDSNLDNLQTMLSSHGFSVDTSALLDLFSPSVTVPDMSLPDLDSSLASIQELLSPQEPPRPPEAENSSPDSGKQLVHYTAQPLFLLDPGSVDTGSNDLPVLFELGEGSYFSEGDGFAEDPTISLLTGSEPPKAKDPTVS
# Summary of the method: as §1
# SPIC = molecular target: T2, SPIC (Homo sapiens, UniProt Q8N5J4 1-248); details: protein: recombinant; tags: N-terminal GST; dsDNA, one strand shown
# T2 sequence: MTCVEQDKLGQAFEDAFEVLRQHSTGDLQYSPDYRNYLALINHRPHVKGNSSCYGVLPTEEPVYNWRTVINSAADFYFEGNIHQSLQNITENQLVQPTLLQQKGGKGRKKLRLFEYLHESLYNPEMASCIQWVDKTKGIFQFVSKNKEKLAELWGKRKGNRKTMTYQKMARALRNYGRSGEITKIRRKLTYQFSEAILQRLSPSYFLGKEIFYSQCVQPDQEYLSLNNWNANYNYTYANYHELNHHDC
# Summary of the method: as §1
# ELF4 = ELF4 (Homo sapiens, UniProt Q99607 1-663); details: protein: recombinant; tags: N-terminal GST; dsDNA, one strand shown
# Sequence of ELF4 (Q99607 whole entry): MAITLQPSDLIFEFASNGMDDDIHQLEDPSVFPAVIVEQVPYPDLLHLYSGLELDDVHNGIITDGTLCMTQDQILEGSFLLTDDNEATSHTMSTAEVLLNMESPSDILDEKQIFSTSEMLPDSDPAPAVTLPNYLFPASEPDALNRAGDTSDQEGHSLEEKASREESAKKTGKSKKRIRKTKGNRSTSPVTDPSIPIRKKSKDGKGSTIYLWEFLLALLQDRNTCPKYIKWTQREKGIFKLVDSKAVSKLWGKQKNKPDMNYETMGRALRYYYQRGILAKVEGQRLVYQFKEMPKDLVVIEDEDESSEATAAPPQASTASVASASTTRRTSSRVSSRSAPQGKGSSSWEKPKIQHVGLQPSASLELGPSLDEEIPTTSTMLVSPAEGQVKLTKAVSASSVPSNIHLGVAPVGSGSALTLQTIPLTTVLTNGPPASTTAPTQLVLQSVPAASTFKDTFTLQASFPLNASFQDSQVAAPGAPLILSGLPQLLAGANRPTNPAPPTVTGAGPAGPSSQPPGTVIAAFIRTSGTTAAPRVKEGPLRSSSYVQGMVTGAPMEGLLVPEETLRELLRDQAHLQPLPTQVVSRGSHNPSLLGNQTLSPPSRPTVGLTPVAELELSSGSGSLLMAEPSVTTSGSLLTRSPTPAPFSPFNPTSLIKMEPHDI
# Summary of the method: as §1
# ELK4 = molecular target: T3, ELK4 (Homo sapiens, UniProt P28324-2 1-405); details: protein: recombinant; tags: N-terminal GST; dsDNA, one strand shown
# T3 sequence: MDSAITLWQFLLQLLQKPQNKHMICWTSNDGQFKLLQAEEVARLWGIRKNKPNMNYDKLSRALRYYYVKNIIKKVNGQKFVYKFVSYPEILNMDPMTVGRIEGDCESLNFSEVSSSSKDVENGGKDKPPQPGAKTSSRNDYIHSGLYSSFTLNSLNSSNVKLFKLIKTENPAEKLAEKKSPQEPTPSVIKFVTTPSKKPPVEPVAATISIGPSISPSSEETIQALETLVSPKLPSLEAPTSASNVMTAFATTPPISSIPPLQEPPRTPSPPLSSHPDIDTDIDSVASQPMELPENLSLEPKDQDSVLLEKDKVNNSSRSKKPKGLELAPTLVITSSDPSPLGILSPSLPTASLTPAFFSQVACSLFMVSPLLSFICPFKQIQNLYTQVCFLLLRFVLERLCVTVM
# Summary of the method: as §1
# ETV2 = molecular target: T4, ETV2 (Homo sapiens, UniProt O00321 1-342); details: protein: recombinant; tags: N-terminal GST; dsDNA, one strand shown
# T4 sequence: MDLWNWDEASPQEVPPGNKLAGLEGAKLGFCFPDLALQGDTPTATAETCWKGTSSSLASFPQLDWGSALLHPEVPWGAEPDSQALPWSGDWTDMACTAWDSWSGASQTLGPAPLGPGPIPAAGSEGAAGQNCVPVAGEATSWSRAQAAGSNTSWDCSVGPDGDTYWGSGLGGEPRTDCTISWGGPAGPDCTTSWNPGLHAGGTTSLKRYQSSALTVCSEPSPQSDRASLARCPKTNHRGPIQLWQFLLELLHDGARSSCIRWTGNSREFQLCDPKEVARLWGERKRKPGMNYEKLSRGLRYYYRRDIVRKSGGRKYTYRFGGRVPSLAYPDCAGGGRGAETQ
# Summary of the method: as §1
# ELF3 = molecular target: T5, ELF3 (Homo sapiens, UniProt P78545 1-371); details: protein: recombinant; tags: N-terminal GST; dsDNA, one strand shown
# T5 sequence: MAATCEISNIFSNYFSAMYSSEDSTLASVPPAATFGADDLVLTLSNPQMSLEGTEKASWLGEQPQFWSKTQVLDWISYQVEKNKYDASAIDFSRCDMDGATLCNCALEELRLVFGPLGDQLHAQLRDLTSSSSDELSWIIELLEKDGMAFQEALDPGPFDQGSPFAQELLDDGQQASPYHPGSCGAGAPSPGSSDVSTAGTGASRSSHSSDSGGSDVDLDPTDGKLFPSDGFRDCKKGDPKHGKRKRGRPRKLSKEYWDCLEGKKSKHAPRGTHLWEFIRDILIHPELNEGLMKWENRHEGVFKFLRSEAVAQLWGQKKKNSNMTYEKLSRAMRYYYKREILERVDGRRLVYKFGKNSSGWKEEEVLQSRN
# Summary of the method: as §1
# CRX = CRX (Homo sapiens, UniProt O43186 1-299); details: protein: recombinant; tags: N-terminal GST; dsDNA, one strand shown
# Sequence of CRX (O43186 whole entry): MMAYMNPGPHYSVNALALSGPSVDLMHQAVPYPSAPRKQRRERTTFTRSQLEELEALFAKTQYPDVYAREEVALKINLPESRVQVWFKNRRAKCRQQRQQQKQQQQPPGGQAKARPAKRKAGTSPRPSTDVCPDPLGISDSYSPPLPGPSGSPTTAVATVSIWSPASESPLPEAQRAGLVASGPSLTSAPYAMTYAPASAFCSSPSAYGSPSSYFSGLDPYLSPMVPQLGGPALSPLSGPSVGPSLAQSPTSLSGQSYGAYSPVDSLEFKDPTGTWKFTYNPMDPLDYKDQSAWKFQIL
# Summary of the method: as §1
# ETV1 = ETV1 (Homo sapiens, UniProt P50549 1-477); details: protein: recombinant; tags: N-terminal GST; dsDNA, one strand shown
# Sequence of ETV1 (P50549 whole entry): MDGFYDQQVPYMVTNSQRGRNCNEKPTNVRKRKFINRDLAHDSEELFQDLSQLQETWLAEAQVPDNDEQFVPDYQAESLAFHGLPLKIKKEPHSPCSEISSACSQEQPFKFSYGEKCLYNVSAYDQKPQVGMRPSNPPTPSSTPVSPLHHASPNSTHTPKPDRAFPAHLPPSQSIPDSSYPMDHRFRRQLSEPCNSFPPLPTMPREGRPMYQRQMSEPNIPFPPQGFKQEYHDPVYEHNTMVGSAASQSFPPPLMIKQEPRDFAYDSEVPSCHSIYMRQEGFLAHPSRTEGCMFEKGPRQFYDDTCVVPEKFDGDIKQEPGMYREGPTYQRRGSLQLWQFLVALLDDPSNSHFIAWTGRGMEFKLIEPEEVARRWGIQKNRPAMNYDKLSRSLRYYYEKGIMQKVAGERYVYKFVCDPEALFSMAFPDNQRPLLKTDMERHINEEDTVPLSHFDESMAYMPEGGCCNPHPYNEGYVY
# Summary of the method: as §1
# ERF = molecular target: T6, ERF (Homo sapiens, UniProt P50548 1-548); details: protein: recombinant; tags: N-terminal GST; dsDNA, one strand shown
# T6 sequence: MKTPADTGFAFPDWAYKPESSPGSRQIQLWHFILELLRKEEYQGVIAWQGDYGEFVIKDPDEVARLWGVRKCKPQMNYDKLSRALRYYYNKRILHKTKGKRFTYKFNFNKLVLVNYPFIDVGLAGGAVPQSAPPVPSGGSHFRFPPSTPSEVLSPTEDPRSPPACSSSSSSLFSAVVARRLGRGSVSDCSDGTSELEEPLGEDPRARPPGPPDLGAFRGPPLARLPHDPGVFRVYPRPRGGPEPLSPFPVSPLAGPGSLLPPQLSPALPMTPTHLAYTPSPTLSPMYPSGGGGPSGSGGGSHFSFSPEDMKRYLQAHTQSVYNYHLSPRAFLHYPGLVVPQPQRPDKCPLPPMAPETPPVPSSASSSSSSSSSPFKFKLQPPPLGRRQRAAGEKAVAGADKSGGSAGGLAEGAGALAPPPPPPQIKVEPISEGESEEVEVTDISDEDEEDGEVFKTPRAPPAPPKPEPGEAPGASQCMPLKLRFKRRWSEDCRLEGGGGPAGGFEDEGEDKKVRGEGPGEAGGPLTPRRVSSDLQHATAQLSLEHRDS
# Summary of the method: as §1
# ETV3L = molecular target: T7, ETV3L (Homo sapiens, UniProt Q6ZN32 1-361); details: protein: recombinant; tags: N-terminal GST; dsDNA, one strand shown
# T7 sequence: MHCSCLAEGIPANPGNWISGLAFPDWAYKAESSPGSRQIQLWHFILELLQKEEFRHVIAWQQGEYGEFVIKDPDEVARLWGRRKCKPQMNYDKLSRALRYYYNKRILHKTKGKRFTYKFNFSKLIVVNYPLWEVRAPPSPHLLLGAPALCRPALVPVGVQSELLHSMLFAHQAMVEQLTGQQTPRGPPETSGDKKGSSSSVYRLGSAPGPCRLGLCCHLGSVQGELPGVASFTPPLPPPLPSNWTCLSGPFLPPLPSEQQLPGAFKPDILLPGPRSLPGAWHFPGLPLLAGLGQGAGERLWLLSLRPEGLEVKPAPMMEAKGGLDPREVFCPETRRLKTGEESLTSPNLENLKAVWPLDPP
# Summary of the method: as §1
# ETS2 = molecular target: T8, ETS2 (Homo sapiens, UniProt P15036 1-469); details: protein: recombinant; tags: N-terminal GST; dsDNA, one strand shown
# T8 sequence: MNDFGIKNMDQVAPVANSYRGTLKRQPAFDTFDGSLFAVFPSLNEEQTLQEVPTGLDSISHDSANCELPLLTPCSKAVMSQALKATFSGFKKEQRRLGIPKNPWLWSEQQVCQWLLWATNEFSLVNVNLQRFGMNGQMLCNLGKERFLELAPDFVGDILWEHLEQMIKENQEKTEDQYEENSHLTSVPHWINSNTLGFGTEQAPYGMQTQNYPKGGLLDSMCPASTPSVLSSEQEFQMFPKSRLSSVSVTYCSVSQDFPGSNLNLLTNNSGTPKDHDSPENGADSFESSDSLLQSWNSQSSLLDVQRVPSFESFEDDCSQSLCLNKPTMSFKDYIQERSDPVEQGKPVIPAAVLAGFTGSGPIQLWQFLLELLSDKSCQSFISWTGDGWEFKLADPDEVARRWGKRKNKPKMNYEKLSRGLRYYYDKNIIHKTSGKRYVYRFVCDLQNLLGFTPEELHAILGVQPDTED
# Summary of the method: as §1
# SPDEF = molecular target: T9, SPDEF (Homo sapiens, UniProt O95238 1-335); details: protein: recombinant; tags: N-terminal GST; dsDNA, one strand shown
# T9 sequence: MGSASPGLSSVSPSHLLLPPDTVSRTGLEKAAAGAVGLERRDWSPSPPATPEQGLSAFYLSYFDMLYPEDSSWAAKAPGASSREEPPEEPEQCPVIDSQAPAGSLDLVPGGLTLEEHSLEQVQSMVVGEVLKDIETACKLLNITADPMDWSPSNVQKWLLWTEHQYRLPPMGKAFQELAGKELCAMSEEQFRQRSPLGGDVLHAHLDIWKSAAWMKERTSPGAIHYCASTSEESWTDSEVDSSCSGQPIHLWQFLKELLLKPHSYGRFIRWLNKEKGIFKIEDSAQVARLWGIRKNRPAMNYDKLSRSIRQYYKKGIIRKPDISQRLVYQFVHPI
# Summary of the method: as §1
# ETV7 = molecular target: T10, ETV7 (Homo sapiens, UniProt Q9Y603 1-341); details: protein: recombinant; tags: N-terminal GST; dsDNA, one strand shown
# T10 sequence: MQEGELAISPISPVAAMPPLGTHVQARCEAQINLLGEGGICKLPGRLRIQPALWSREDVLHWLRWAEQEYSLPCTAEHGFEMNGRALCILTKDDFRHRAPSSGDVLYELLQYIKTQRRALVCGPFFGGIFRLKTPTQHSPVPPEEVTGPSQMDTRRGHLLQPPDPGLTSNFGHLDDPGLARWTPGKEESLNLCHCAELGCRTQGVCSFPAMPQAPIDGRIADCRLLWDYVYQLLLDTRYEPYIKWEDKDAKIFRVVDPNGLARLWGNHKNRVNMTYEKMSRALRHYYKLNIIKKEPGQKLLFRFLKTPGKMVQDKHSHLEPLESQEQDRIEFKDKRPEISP
# Summary of the method: as §1
# ELF5 = molecular target: T11, ELF5 (Homo sapiens, UniProt Q9UKW6-2 1-255); details: protein: recombinant; tags: N-terminal GST; dsDNA, one strand shown
# T11 sequence: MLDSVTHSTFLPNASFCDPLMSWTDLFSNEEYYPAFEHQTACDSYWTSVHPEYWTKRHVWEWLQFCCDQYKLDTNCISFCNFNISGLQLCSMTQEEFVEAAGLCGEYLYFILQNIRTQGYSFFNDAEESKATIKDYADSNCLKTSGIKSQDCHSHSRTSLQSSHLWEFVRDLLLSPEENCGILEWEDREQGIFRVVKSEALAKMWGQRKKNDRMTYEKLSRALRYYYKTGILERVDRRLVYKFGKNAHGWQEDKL
# Summary of the method: as §1
# ETV3 = molecular target: T12, ETV3 (Homo sapiens, UniProt P41162-2 1-143); details: protein: recombinant; tags: N-terminal GST; dsDNA, one strand shown
# T12 sequence: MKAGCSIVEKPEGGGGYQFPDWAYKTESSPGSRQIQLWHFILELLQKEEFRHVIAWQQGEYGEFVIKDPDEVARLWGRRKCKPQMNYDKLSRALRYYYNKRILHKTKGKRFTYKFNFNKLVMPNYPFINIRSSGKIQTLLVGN
# Summary of the method: as §1
# ETV6 = ETV6 (Homo sapiens, UniProt P41212 1-452); details: protein: recombinant; tags: N-terminal GST; dsDNA, one strand shown
# Sequence of ETV6 (P41212 whole entry): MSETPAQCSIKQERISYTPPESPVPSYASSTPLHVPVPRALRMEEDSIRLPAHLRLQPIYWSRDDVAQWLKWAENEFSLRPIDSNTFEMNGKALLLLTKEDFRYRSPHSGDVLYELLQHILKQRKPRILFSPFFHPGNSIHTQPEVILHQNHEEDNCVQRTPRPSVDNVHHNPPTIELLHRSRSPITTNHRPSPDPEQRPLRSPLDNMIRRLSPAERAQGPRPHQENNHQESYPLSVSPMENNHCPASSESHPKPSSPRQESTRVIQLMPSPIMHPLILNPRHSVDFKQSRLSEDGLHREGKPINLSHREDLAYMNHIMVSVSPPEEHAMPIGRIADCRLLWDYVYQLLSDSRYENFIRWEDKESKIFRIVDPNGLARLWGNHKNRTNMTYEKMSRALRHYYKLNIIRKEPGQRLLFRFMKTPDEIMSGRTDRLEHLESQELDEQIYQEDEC
# Summary of the method: as §1
sequence,measurement,setting,value
TATTCT,binding signal,FEV,"1.27 fold enrichment (6-mer frequency, TF over GST control)"
same,binding signal,ETV5,"1.33 fold enrichment (6-mer frequency, TF over GST control)"
same,binding signal,HSF1,"2.77 fold enrichment (6-mer frequency, TF over GST control)"
same,binding signal,SPIC,"1.28 fold enrichment (6-mer frequency, TF over GST control)"
same,binding signal,ELF4,"1.38 fold enrichment (6-mer frequency, TF over GST control)"
same,binding signal,ELK4,"1.37 fold enrichment (6-mer frequency, TF over GST control)"
same,binding signal,ETV2,"1.29 fold enrichment (6-mer frequency, TF over GST control)"
same,binding signal,ELF3,"1.38 fold enrichment (6-mer frequency, TF over GST control)"
same,binding signal,CRX,"1.9 fold enrichment (6-mer frequency, TF over GST control)"
same,binding signal,ETV1,"1.4 fold enrichment (6-mer frequency, TF over GST control)"
same,binding signal,ERF,"1.22 fold enrichment (6-mer frequency, TF over GST control)"
same,binding signal,ETV3L,"1.35 fold enrichment (6-mer frequency, TF over GST control)"
same,binding signal,ETS2,"1.36 fold enrichment (6-mer frequency, TF over GST control)"
same,binding signal,SPDEF,"1.34 fold enrichment (6-mer frequency, TF over GST control)"
same,binding signal,ETV7,"1.42 fold enrichment (6-mer frequency, TF over GST control)"
same,binding signal,ELF5,"1.32 fold enrichment (6-mer frequency, TF over GST control)"
same,binding signal,ETV3,"1.31 fold enrichment (6-mer frequency, TF over GST control)"
same,binding signal,ETV6,"1.4 fold enrichment (6-mer frequency, TF over GST control)"

# Source: PMC7862700, “An all-to-all approach to the identification of sequence-specific readers for epigenetic DNA modifications on cytosine”
